# PubChem BioAssay (NCATS)
# Results filed as inconclusive are left out. Activity calls are given as the source filed them. Calls follow the shape of the dose curve; as a rule, active = well fitted inhibition curve with a large enough effect; inconclusive = small, poorly fitted or top-dose-only effect; inactive = no such curve, though single readings can be large or run the other way.
# Biological target: Rap guanine nucleotide exchange factor 3 (Homo sapiens) (UniProt O95398)
# Test: Counterscreen qHTS for antagonist of cAMP-regulated guanine nucleotide exchange factor 3 (EPAC1) (AID 1645888);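 also: fluorescence loss as bound BODIPY-GDP is released from Rap1B; % of control where 0% means no effect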
# Conditions: Rap1B-BODIPY-GDP nucleotide exchange, fluorescence; series mostly up to 154 µM
# In short: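 Measured: fluorescence of BODIPY-GDP bound to Rap1B, which falls as exchange proceeds. Conditions include 50 uM competing GDP, 5 and 30 min reads, and a later cAMP challenge for antagonist detection.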
# Sequence of Rap guanine nucleotide exchange factor 3 (Homo sapiens) (O95398 whole entry, looked up): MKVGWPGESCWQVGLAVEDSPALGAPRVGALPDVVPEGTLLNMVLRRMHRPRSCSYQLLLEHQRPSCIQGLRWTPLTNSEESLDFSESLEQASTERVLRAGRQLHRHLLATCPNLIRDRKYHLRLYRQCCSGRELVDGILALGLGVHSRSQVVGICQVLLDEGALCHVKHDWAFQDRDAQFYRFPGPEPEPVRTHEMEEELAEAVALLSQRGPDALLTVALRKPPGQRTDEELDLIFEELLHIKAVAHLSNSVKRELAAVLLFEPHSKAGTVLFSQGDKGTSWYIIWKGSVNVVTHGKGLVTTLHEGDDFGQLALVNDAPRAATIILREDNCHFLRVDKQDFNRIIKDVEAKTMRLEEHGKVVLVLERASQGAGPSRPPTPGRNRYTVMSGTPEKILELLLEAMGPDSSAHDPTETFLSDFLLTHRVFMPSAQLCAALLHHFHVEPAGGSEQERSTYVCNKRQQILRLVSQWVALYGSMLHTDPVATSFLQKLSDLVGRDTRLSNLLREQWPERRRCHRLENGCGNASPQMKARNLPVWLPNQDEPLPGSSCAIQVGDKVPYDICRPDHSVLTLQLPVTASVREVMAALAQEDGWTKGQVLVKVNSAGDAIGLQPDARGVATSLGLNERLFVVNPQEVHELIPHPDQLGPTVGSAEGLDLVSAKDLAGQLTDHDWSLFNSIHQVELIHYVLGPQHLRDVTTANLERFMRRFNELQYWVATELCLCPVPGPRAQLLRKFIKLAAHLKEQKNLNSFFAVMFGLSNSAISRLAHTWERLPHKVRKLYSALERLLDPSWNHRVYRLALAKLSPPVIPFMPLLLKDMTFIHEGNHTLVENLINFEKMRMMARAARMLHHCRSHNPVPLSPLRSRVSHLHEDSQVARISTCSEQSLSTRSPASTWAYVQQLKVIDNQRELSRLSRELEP
Structure (SMILES),outcome,"activity change, negative = inhibition"
CCOC(=O)[C@]12Cc3cc(OC)ccc3[C@H]1N(Cc1ccccc1)C(=O)c1cc(F)c(F)cc12,inactive,
Cc1c(NS(=O)(=O)c2ccccc2)ccc([N+](=O)[O-])c1Cl,inactive,
CCOC(=O)[C@]12Cc3ccc(C)cc3[C@H]1N(C1CCCCC1)C(=O)c1cc(OC)ccc12,inactive,
CCOC(=O)[C@]12Cc3cc(C)ccc3[C@H]1N(Cc1ccccc1)C(=O)c1ccccc12,inactive,
Nc1c(C(=O)Nc2ccc(Br)cc2F)sc2nc3c(cc12)N1CCC3CC1,inactive,
O=C1NC(=O)N(Cc2ccccc2)C(=O)/C1=C/C=C/c1ccco1,,-0.901% [at 30.8 µM] (inactive)
